Shown is part of a subset that was picked to be rich in hits.
TbPYK inhibitor: inhibitors of Trypanosoma brucei pyruvate kinase. TbPYK enzyme, Kinase-Glo Plus ATP luminescence, 45 min. Q57TT1. Potency, µM (doses to about 76.8 µM), most hits filed as inhibitors. 410,000 tested, 0.12% active; further: nearly all actives have a fitted effect of over 50% in size
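Readout: single end-point luminescence (Kinase-Glo Plus, 10 min). Reaction conditions were TbPYK/substrate plus 130 uM ADP, 45 min at RT, pH 7.2 TEA buffer. No-enzyme wells served as controls, and data were normalized before concentration-response fitting.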
Shiga toxin inh: blocks Shiga toxin action in Vero cells; Vero cells, Shiga toxin protein synthesis inhibition reporter; inhibition, % at 38.7 µM; 290,000 tested, 9.2% active; AID 2315; in the data active means inhibition mostly above about 28%, no sharp cut-off; inactive means mostly below about 43%
RE007 growth inh: less growth of the S. pombe RE007 Vpr strain | S. pombe RE007 Vpr strain, BacTiter-Glo ATP luminescence, 24 h | Potency, µM (titrated, usually from 92.2 µM), usual class: inhibitors | 360,000 tested, 0.21% active | AID 651644; active means well fitted falling curve with a large enough effect; inconclusive means small, poorly fitted or top-dose-only effect; inactive means no such curve, though single readings can be large or run the other way; further: nearly all actives have a fitted effect of over 50% in size
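Fission yeast RE007 carrying one integrated HIV-1 vpr copy, seeded at OD 0.01 in PMG+AL medium with 23 nL pinned compound. Grown 24 h at 30 degrees; viability read by BacTiter-Glo luminescence after 5 min.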
LmPK inh: inhibitors of Leishmania mexicana pyruvate kinase | Q27686 | purified LmPK, Kinase-Glo ATP luminescence, 1 h | Potency, µM (series often up to 57.5 µM), most hits filed as inhibitors | 290,000 tested, 0.37% active | AID 1721
Target sequence (Q27686 whole entry, looked up): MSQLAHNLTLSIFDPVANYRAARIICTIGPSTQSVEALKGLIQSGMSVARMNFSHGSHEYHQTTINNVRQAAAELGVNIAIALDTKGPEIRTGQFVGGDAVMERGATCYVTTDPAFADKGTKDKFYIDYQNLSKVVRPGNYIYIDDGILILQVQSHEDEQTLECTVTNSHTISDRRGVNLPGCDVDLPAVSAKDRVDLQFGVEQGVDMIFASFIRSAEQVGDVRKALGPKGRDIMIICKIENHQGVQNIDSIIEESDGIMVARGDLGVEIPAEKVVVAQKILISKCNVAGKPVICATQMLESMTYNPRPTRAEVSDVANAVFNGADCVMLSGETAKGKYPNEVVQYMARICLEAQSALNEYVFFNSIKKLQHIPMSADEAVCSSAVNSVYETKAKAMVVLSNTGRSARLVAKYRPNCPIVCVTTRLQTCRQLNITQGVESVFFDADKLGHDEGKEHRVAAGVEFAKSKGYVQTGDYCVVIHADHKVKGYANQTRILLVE
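Screened at intermediate enzyme activity to detect both inhibitors and activators: LmPK at 0.1 nM, with a 0.5 nM enzyme column as activation reference. PEP 0.5 mM, ADP 0.1 mM; ATP detected by luminescence after 1 h.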
CHX counter: affects cycloheximide protein synthesis inhibition readout, counter-screen; cell reporter, cycloheximide protein synthesis inhibition counterscreen; max response, %; 300,000 tested, 12% active; AID 2314; in the data active means max response mostly above about 13%, no sharp cut-off; inactive means mostly below about 14%; further: read at 38.3 µM for the half of the compounds with a filed dose
Giardia FBPA inh: blocks Giardia fructose-bisphosphate aldolase activity. Potency, µM (doses to about 59.6 µM), usual class: inhibitors. AID 2451. purified Giardia FBPA. A8B2U2. 290,000 tested, 0.71% active; further: nearly all actives have a fitted effect of over 55% in size
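Giardia FBPA (40 nM reagent) was preincubated 10 min at RT with compound (up to 57.5 uM final), then substrate plus GAPDH/TPI/NAD/arsenate coupling system with diaphorase/resazurin was added; resorufin fluorescence (525/598 nm) was read after 20 min.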
Of the large screens only hits and unclear results are named; the others gave an inactive call. Unless noted, the call rests on the fitted dose curve; in most records, active means well fitted curve in the direction sought with a large enough effect; inconclusive means small, poorly fitted or top-dose-only effect, or another doubt; inactive means no such curve, though single readings can be large; an effect the other way counts as inactive or inconclusive.

O=[N+]([O-])c1ccc(CNCCc2ccccc2)cc1	none (no result: Shiga toxin inh)
COC(=O)c1sccc1NC(=O)c1sccc1C	none
Fc1ccc(-c2nc3ccncc3[nH]2)cc1	LmPK inh inconclusive, CHX counter 23
Oc1[nH]c2ccccc2c1C=Nc1ccccc1	Shiga toxin inh 74, CHX counter 33
Cc1cccc(N2CCN(CCNC(=O)C3COc4ccccc4C3)CC2)c1C (centres undefined)	none (no result: Shiga toxin inh, RE007 growth inh, LmPK inh, CHX counter, Giardia FBPA inh)
CCOC(=O)c1nnn(CC(=O)Nc2cc(C)cc(C)c2)c1C(=O)OCC	none (no result: Shiga toxin inh, RE007 growth inh, LmPK inh, CHX counter, Giardia FBPA inh)
COc1ccc(/C=C2\CCCCC2=O)cc1	none (no result: Shiga toxin inh, LmPK inh, CHX counter, Giardia FBPA inh)
CCN1CCCC1CNC(=O)CCc1nnc(CCC2CCCCC2)o1 (centres undefined)	none
O=C1NC(=Nc2ccccc2)S/C1=C\c1cccn1-c1ccccc1	Shiga toxin inh 60.6, CHX counter 46.9
CCOc1ccc(CN(C(=O)c2cc3ccccc3oc2=O)C2CCS(=O)(=O)C2)cc1 (centres undefined)	Shiga toxin inh 111, CHX counter 68
CCCNC(=O)C1CN(S(=O)(=O)c2ccccc2)CCN1S(=O)(=O)c1ccccc1 (centres undefined)	none
CCN(CC)c1ccc(C(=O)Nc2cccc(F)c2)cc1	RE007 growth inh inconclusive, CHX counter 27.8
O=C(/C=C/c1ccco1)NC(=S)Nc1cccc(C(=O)O)c1	Shiga toxin inh 44.8, CHX counter 22.8, Giardia FBPA inh inconclusive
CCCC(=O)Nc1cccc(NC(=O)c2ccc3c(c2)OCCO3)c1	Shiga toxin inh 64, CHX counter 23
O=[N+]([O-])c1ccccc1OCCNCc1ccccc1	CHX counter 16 (no result: Shiga toxin inh)
O=c1[nH][nH]c(C(F)(F)F)c1C=Nc1ccccc1Cl	none
Cc1ccc(-n2nnc(C(=O)Nc3cc(F)ccc3F)c2C)cc1F	none (no result: Shiga toxin inh, RE007 growth inh, LmPK inh, CHX counter, Giardia FBPA inh)
COc1ccc(C(=O)n2c(-c3ccco3)nc3ccccc32)cc1	CHX counter 30.6
COc1cc(OC)cc(C(=O)NCC(=O)Nc2ccc(C)c(Cl)c2)c1	none
CC(C)CNc1oc(-c2ccccc2Cl)nc1C#N	Shiga toxin inh 29, CHX counter 14
CN(C)c1ccc(/C=N\NC(=O)c2cccc3cc[nH]c23)cc1	Shiga toxin inh 55.9, CHX counter 32.4
O=S(=O)(c1cccs1)N1CN(Cc2ccco2)c2nc3ccccc3nc21	Shiga toxin inh 40, CHX counter 31, Giardia FBPA inh inconclusive
CC1CCCCN1C(=O)COC(=O)c1n[nH]c2ccccc12 (centres undefined)	CHX counter 58.0
CN(C)c1ccc(CNC(=O)CCC(=O)N2Cc3ccccc3Oc3ncccc32)cc1	none (no result: Shiga toxin inh, RE007 growth inh, LmPK inh, CHX counter, Giardia FBPA inh)
O=C(CCCc1nc(-c2ccccc2)no1)N1CCOCC1	CHX counter 18.4
CCc1ccc2c(c1)c(=O)c(S(=O)(=O)c1ccc(F)cc1)cn2CC(=O)Nc1ccc(C)cc1C	none (no result: Shiga toxin inh, RE007 growth inh, LmPK inh, CHX counter, Giardia FBPA inh)
Cc1ccccc1NC(=O)Nc1ccc(C(F)(F)F)cc1	Shiga toxin inh 56, CHX counter 23
CCOc1ccc(C2C(C(=O)Nc3ccccc3)=C(C)Nc3nc(-c4ccccc4)nn32)cc1OC (centres undefined)	none (no result: Shiga toxin inh, RE007 growth inh, LmPK inh, CHX counter, Giardia FBPA inh)
Cc1ccc(NC(=O)CCn2nc(-c3ccccc3)c3ccccc3c2=O)c(C)c1	none (no result: Shiga toxin inh, RE007 growth inh, LmPK inh, CHX counter, Giardia FBPA inh)
Oc1ccccc1C=NNC(=S)Nc1ccc(F)cc1	none (no result: Shiga toxin inh, LmPK inh, CHX counter, Giardia FBPA inh)
O=C(Nc1ccc(OCc2ccccc2)cc1)c1ccccc1	CHX counter 14
Cc1cc(C(=O)COC(=O)c2nccnc2N)c(C)n1C	Shiga toxin inh 103.5, CHX counter 41.7
CCN(CC)c1ccc(NC(=O)COC(=O)c2cccs2)cc1	Shiga toxin inh 54.9, CHX counter 44.5
O=C1NC(=S)N/C1=C/c1cccc2ccccc12	Shiga toxin inh 89.1, CHX counter 29.4
O=C(/C=C/NNC(=O)c1ccc(Cl)cc1)c1ccccc1	Shiga toxin inh 47, CHX counter 31
Nc1cccc(NC(=O)c2ccco2)c1	CHX counter 8.1
CC1CCN(c2ccc(NC(=S)NC(=O)c3ccco3)cc2)CC1	Shiga toxin inh 72.3, CHX counter 19.0
Cc1c(C(=O)Nc2ccc(Br)cc2)cnn1C	Shiga toxin inh 130.3, CHX counter 77.7
CCOc1ccc(-c2cn3c(n2)sc2cc(C(=O)NCCc4ccc(OC)cc4OC)ccc23)cc1	none (no result: Shiga toxin inh, RE007 growth inh, LmPK inh, CHX counter, Giardia FBPA inh)
COc1cccc(-c2csc(NC3OC(=O)c4c3ccc(OC)c4OC)n2)c1 (centres undefined)	CHX counter 46
O=C(NN1CCOCC1)c1ccccc1Br	none
Cc1ccc2c(=O)c(C(=O)c3ccc(F)cc3)cn(CC(=O)NCc3ccccc3)c2n1	none (no result: Shiga toxin inh, RE007 growth inh, LmPK inh, CHX counter, Giardia FBPA inh)
CC(C)(C)c1ccc(OCC(=O)Nc2ccc(S(=O)(=O)Nc3ncccn3)cc2)cc1	none (no result: Shiga toxin inh, RE007 growth inh, LmPK inh, CHX counter, Giardia FBPA inh)
C/C(=N\NC(=S)NC1CCCCC1)c1cccs1	Shiga toxin inh 58, CHX counter 28
O=C1C(=O)N(c2cccc(Cl)c2)C(c2ccccc2[N+](=O)[O-])/C1=C(\O)c1ccccc1 (centres undefined)	CHX counter 19, Giardia FBPA inh inconclusive
COc1ccc(NC(=S)NCc2ccco2)cc1	none
CC(=O)c1cccc(NC(=S)NC(=O)c2ccccc2Br)c1	none
CCCCc1nn2c(=O)cc(COC(=O)c3ccccc3C)nc2s1	none (no result: Shiga toxin inh, RE007 growth inh, LmPK inh, CHX counter, Giardia FBPA inh)
CN(C)c1ccc(CNc2ccccn2)cc1	Shiga toxin inh 43, CHX counter 27
c1ccc(CCc2nc3ccccc3[nH]2)cc1	Shiga toxin inh 78, CHX counter 41
Cc1ccccn1	none (no result: Shiga toxin inh, RE007 growth inh, LmPK inh, CHX counter, Giardia FBPA inh)
